GRIN3A LBD mod = modulators (binders) of human NR3A ligand-binding domain; NR3A LBD differential scanning fluorimetry, Tm shift; 0% = protein alone, 100% = glycine-bound protein; Tm shift relative to glycine control, % at 25 µM; 340,000 tested, 2.5% active; AID 1259313;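 active = melting temperature shift of at least 10% of the positive control shift, at one fixed dose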
FAS TE block = inhibitors of human fatty acid synthase thioesterase domain | P49327 | recombinant FAS-TE, OMFH fluorogenic substrate, fluorescence endpoint | inhibition, % at 15 µM | 360,000 tested, 0.67% active | AID 602261;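 active = compounds whose normalised, plate-corrected inhibition of enzyme fluorescence in the single-dose primary screen is 50% or more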
ADAM17 inh = inhibits human ADAM17; inhibition, % at 6.95 µM; recombinant ADAM17, EDANS/DABCYL FRET peptide cleavage; P78536; 370,000 tested, 0.83% active;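 active = inhibition above the mean of compounds lying between control limits plus 3 SD, set per campaign, cut at about 8.5% in these data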
Target sequence (P78536 215-824 limits assumed): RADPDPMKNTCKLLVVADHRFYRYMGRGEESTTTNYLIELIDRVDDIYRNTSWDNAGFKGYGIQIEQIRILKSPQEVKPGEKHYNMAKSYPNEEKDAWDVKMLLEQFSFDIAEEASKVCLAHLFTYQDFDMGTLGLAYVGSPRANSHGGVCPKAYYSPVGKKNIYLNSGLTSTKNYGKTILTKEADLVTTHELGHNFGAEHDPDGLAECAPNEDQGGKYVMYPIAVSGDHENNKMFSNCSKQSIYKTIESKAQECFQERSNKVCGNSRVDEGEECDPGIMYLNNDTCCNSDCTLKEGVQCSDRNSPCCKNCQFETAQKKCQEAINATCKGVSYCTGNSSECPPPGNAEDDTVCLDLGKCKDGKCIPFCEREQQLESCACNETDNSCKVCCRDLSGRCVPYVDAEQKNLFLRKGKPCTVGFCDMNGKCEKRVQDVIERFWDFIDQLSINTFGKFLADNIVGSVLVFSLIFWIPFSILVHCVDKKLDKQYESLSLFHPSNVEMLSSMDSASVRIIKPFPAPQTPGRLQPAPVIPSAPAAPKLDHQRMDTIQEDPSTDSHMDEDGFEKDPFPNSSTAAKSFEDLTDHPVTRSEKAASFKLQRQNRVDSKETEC
sPLA2-III inh = Blocks human group III sPLA2 activity | Q9NZ20 | QFRET BODIPY PC-A2 liposome hydrolysis, fluorescence | inhibition, % at 12.2 µM | 370,000 tested, 0.56% active;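 active = inhibition above mean plus 3 SD of compounds lying within the high and low control bounds, cut at about 19% in these data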
ADAM10 inh = inhibitors of human ADAM10 | recombinant ADAM10, EDANS/DABCYL FRET peptide cleavage, 3 h | 370,000 tested, 0.62% active | inhibition, % at 7 µM | AID 720582 | O14672;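 active = inhibition above a per-campaign cutoff equal to the mean of compounds falling between control-based bounds plus 3 SD, cut at about 20% in these data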
FAS-TE conf = confirmation of human fatty acid synthase thioesterase inhibitors; shares compounds with FAS TE block; recombinant FAS-TE, OMFH fluorogenic substrate, fluorescence; inhibition, % at 15 µM; 2,300 tested, 45% active; AID 624325;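 active = compounds inhibiting the enzyme by at least 50% at 15 µM in any one of the replicates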
Each line names hits and unclear results; the compound was inactive in the other large screens (follow-up assays come after a bar, where shown). This is a sample that favours compounds with a hit; in the whole collection about 4.3% have one here.

Cc1cc(C)c(C)c(S(=O)(=O)ON2C(=O)c3ccccc3C2=O)c1C	FAS TE block 90 | FAS-TE conf 95
CCCn1c(SCC(=O)Nc2ccccc2-c2ccccc2)nnc1-c1ccoc1C	FAS TE block 59.8 | FAS-TE conf 74.2
CCN(CC)C(=O)C1CCCN(c2ccc([N+](=O)[O-])cc2/C=N/NC(=O)c2cccc(O)c2)C1 (configuration not stated)	FAS TE block 66 | FAS-TE conf 68
Cc1nc(N2CCN(c3ccccn3)CC2)c2c(C)c(C(=O)Nc3c(C)cc(Br)cc3C)sc2n1	FAS TE block 73.1 | FAS-TE conf inactive
O=[N+]([O-])c1ccc(-c2nc(NCC3CCCO3)c3ccccc3n2)cc1 (configuration not stated)	FAS TE block 60 | FAS-TE conf inactive
COc1ccc(C=NNC(=O)Cc2cc(=O)[nH][nH]2)c(OC)c1	none (no result: GRIN3A LBD mod, FAS TE block)
O=C(COc1ccc2c3c(c(=O)oc2c1)CCC3)N1CCN(c2ccccc2)CC1	FAS TE block 50 | FAS-TE conf 34
O=C(COc1ncnc2cc([N+](=O)[O-])ccc12)N(CCc1ccccc1)Cc1ccccc1	FAS TE block 62.3 | FAS-TE conf 51.9
Cc1ccc(SCCNC(=O)c2ccccc2)cc1	none
CC(C)(C)OC(=O)NC(Cc1ccccc1)C1CC(C#N)C(=O)O1 (configuration not stated)	none (no result: GRIN3A LBD mod, FAS TE block)
CCc1ccc(OCC(=O)N/N=C/c2cc([N+](=O)[O-])ccc2N2CCOCC2)cc1	FAS TE block 73 | FAS-TE conf inactive
CCNc1ccc(S(=O)(=O)N(C)C)cc1NCC(=O)Nc1ccc(F)c(Cl)c1	FAS TE block 58 | FAS-TE conf 39
COc1ccc(NC(=O)/C(Cl)=C(/Cl)S(=O)Cc2ccc(Cl)cc2)cn1 (configuration not stated)	FAS TE block 61.5 | FAS-TE conf 68.3
CC1=NN(c2ccc(F)cc2)C(=O)C1C(c1cccc(O)c1)c1c(C)[nH]n(-c2ccc(F)cc2)c1=O (configuration not stated)	none
O=S(=O)(c1ccccc1Br)N(Cc1cn(Cc2ccccc2)nn1)C1CC1	none (no result: GRIN3A LBD mod, FAS TE block)
CCc1ccc(OCC(=O)N2c3ccccc3CCc3ccccc32)cc1	FAS TE block 52 | FAS-TE conf inactive
O=C(Nc1ccccc1C(=O)O)c1cc(S(=O)(=O)NCc2ccccc2)ccc1Cl	none
Cn1c(=O)c2c3c(sc2n2c(SCC(N)=O)nnc12)CC(C(C)(C)C)CC3 (configuration not stated)	FAS TE block 56 | FAS-TE conf inactive
O=C(Nc1ccc(S(=O)(=O)N2CCOCC2)cc1)c1ccc2c(c1)S(=O)(=O)c1ccccc1C2=O	none
Cc1ccc2[nH]c3c(N4CCc5ccccc5C4)ncnc3c2c1	none
O=C(CSc1cn(CCNC(=O)c2ccccc2F)c2ccccc12)NCC1CCCO1 (configuration not stated)	none
O=[N+]([O-])c1cccc(NC(=S)N2CCc3ccccc3C2)c1	FAS TE block 51 | FAS-TE conf 23
Cc1ccc(NC(=O)c2ccc(Cl)c(S(=O)(=O)Nc3c(C)n(C)n(-c4ccccc4)c3=O)c2)cc1Cl	FAS TE block 76 | FAS-TE conf inactive
C[C@@H]1CN([C@H](C)CO)C(=O)c2cccc(NC(=O)Nc3ccc(C(F)(F)F)cc3)c2O[C@H]1CN(C)S(=O)(=O)c1cccs1	none
O=C(Nc1ccc(Cl)c([N+](=O)[O-])c1)c1ccco1	none
O=C(NCCCc1ccccc1)c1cccc([N+](=O)[O-])c1	FAS TE block 67 | FAS-TE conf 51
CCOc1ccc(S(=O)(=O)Nc2ccc(C(=O)N/N=C/c3c(C)nn(-c4ccccc4)c3N3CCCC3)cc2)cc1	FAS TE block 55 | FAS-TE conf inactive
CS(=O)(=O)N1CCc2cc(-c3csc(NC(=O)Cc4ccccc4)n3)ccc21	FAS TE block 64 | FAS-TE conf 58
COC(=O)c1ccc2c(=O)n(-c3ccccc3)c(SCN3C(=O)c4ccccc4C3=O)nc2c1	FAS TE block 62 | FAS-TE conf inactive
CN(CCc1ccccc1)C(=O)c1ccc(NC(=O)Cc2ccc(NC(=O)C3CCN(S(=O)(=O)c4cccc([N+](=O)[O-])c4)CC3)cc2)cc1	FAS TE block 62 | FAS-TE conf inactive
COc1ccc(-n2cc(-c3ccc(Cl)cc3)[nH]c2=S)cc1	none
COC(=O)[C@@]1(Cc2ccc(OC)cc2)[C@H]2c3cc(C(=O)N4CCCC4)n(CCc4c[nH]c5ccccc45)c3C[C@H]2CN1C(=O)c1ccccc1	FAS TE block 58 (no result: GRIN3A LBD mod) | FAS-TE conf inactive
C[C@H]1COc2cc(Br)ccc2S(=O)(=O)N1Cc1cn(Cc2ccc(F)cc2)nn1	none (no result: GRIN3A LBD mod, FAS TE block)
O=C(Nc1ccc(NC(=O)c2cccc([N+](=O)[O-])c2)cc1)c1cccc([N+](=O)[O-])c1	none
COc1ccccc1CCn1cnc(-c2cccc(F)c2)c1CC(C)C	none (no result: GRIN3A LBD mod, FAS TE block)
COC(=O)[C@]12C[C@H](CC(=O)N3CCC(c4ccccc4)CC3)C(=O)N(CCC3=CCCCC3)C1=C[C@H](COCc1ccccc1)O[C@@H]2C	none (no result: GRIN3A LBD mod, FAS TE block)
O=C(CCc1ccccc1)OCC(=O)c1cccc([N+](=O)[O-])c1	FAS TE block 56 | FAS-TE conf 57
N#CCc1ccnc2ccccc12	none
N#Cc1cc(-c2ccccc2)nc(Oc2ccccc2)n1	FAS TE block 69 | FAS-TE conf 45
Cc1ccc(S(=O)(=O)N(Cc2ccccc2)c2ccccc2C(=O)Nc2ccccc2C(=O)NCc2ccco2)cc1	FAS TE block 53 | FAS-TE conf inactive
COc1ccc2cc(/C=N/NC(=O)c3ccc(CN(c4cccc(Cl)c4Cl)S(C)(=O)=O)cc3)c(Cl)nc2c1	FAS TE block 69.3 | FAS-TE conf inactive
c1ccc(Cn2ccc3ccc(-c4ccc5ccn(Cc6ccc(-c7ccccc7)cc6)c5c4)cc32)cc1	none (no result: GRIN3A LBD mod, FAS TE block)
Cc1ccc(S(=O)(=O)N2C[C@H]3[C@H]4C(=O)N(Cc5ccccc5)C(=O)[C@H]4CC(=O)[C@H]3[C@@H]2c2ccccc2Cl)cc1	FAS TE block 85.3 (no result: GRIN3A LBD mod) | FAS-TE conf inactive
COc1ccc(/C=N/NC(=O)c2ccccc2O)cc1Cn1cc([N+](=O)[O-])cn1	none
Cc1cccc(Cn2cc(CN3CC(N(C)CCCOC(=O)c4cc(C)cc(C)c4)CS3(=O)=O)nn2)c1 (configuration not stated)	none (no result: GRIN3A LBD mod, FAS TE block)
CCOC(=O)Nc1nc(C)c(C(=O)c2ccc(Cl)cc2)s1	none
CC(C)(C)NC(=O)c1ccc(COCC(F)(F)F)o1	none
CN(C)CC(=O)N[C@@H]1C[C@@H]2O[C@@H](CO)CC[C@@H]2O[C@@H]1CCc1ccc(-c2ccc(F)cc2)cc1	none (no result: GRIN3A LBD mod, FAS TE block)
COc1cc(/C=N/NC(=O)c2cccs2)ccc1O	none
Cc1sc(NC(=O)c2oc3ccccc3c2C)c(C#N)c1C	none (no result: ADAM17 inh, sPLA2-III inh, ADAM10 inh)
